Measured values: PubChem BioAssay (NCATS)
Inconclusive results are not listed. Unmarked numbers belong to inactive results. The call rests on the fitted dose curve; in most records, active means well fitted curve in the direction sought with a large enough effect; inconclusive means small, poorly fitted or top-dose-only effect, or effect the other way, or another doubt; inactive means no such curve, though single readings can be large or run the other way.

Test: 10-beta competent E. coli microbial cell viability qHTS against the NCATS CANVASS Library (AID 1347376); further: 0% is about no effect
Conditions: E. coli 10-beta viability, BacTiter-Glo ATP luminescence, overnight; series mostly up to 46.1 µM; activity change, negative = cytotoxic: at the top concentration
Source text: Natural products and their derivatives continue to be wellsprings of nascent therapeutic potential. However, many laboratories have limited resources for biological evaluation, leaving their previously isolated or synthesized compounds largely or completely untested. To address this issue, the Canvass library of natural products was assembled (https://tripod.nih.gov/canvass), in collaboration with academic and industry researchers, for quantitative high-throughput screening (qHTS) across a diverse set of cell-based and biochemical assays. The pure (>85% purity by liquid chromatography/mass spectrometry [LC/MS]) Canvass library of 346 natural products were submitted by 45 academic laboratories and companies around the world. We collected pure natural products to circumvent deconvolution and structure elucidation due to time and resource limitations. The library was formatted into 1536-well plates and evaluated in 50 qHTS (in an 11-pnt concentration series) bioassays with broad scope of disease-relevant mechanisms. The resulting data set from 50 different assays was then systematically analyzed to identify overall trends and specific natural products with interesting biological activities. Reported herein are the results of each individual qHTS and their corresponding assay protocol. The BacTiter-Glo microbial cell viability assay is a homogeneous method for determining the number of viable bacterial cells in culture based on quantitation of the ATP present. ATP is an indicator of metabolically active cells. The homogeneous assay procedure involves adding a single reagent (BacTiter-GloTM Reagent) directly to bacterial cells in medium and measuring luminescence. National Center for Advancing Translational Sciences (NCATS), Rockville, MD National Institute of Health (NIH), Bethesda, Maryland
10-beta competent E.coli cytotoxicity protocol: 1. In a 1536 well, tissue culture treated white solid bottom plates (Greiner Bio-One North America), 5 uL of 10-beta competent E. coli suspension (0.9 OD culture diluted 0.2 OD) was dispensed into columns 1, 2, and 5-48 using the Multidrop Combi dispenser (Thermo Fisher Scientific). 2. Controls and compounds were pin transferred (~23 nL volume) to the assay plates via Wako Pin-tool (Wako Automation, Richmond VA) equipped with a 1536 pin head. The compounds were transferred to columns 5-48 resulting in a final concentration ranging from 0.17nM to 92uM. Daunomycin was used as a control in various concentrations (1mM working concentration; 1:2 dilution; 16 points; n=2; column 2, rows) for a final concentration range of 0.2 nM to 9.2 uM. 3. The assay plates were incubated overnight at 37C, 5% CO2, 95% humidity. 4. 2.5 uL of BacTiterGlo solution (Promega) was then added to the assay plates (column 1-48, rows 1-32). The assay plates were incubated at room temperature for 20 min. 5. Luminescence signal was acquired via the ViewLux plate reader using a clear emission filter, 2 second exposure and 2x binning settings.

Compound	activity change, negative = cytotoxic
CCCC[C@@H]1CC[C@H]2CCCC(CCC)N12 (stereo partly specified)	-9.27%
C[C@@H]1CC[C@@H](c2ccoc2)N2C[C@@]3(CC[C@@H]12)CS[C@@]1(CC[C@H]2[C@H](C)CC[C@@H](c4ccoc4)N2[C@@H]1O)C3	6.82%
CO[C@H](c1ccccc1)[C@H]1NC(=O)C(C)NC(=O)C(C[C@@H](C)CO)N(C)C(=O)[C@@H](C(O)c2cn(C(C)(C)C3CO3)c3ccccc23)NC(=O)C(C(C)C=C(C)C)NC(=O)C(CC(C)C)N(C)C(=O)C(C(C)C)NC1=O (stereo partly specified)	-3.09% [at 27.5 µM]
CNCCc1ccc(O)cc1	-10.7%
O=C(c1ccccc1O)c1[nH]c(Cl)c(Cl)c1-n1c(C(=O)c2ccccc2O)cc(Cl)c1Cl	-9.46%
CCC[C@H]1CC[C@H]2[C@H](C)CCC[C@H]2N1	-9.19%
C/C=C1/CN2CC[C@]34C(=Nc5ccccc53)[C@@H]2C[C@@H]1[C@H]4C(=O)OC	4% [at 91.4 µM]
COc1ccc2c(c1)[nH]c1c(C)nccc12	3.9% [at 91.4 µM]
CC[C@@H]1CN2CC[C@@]3(O)C(=Nc4cccc(OC)c43)[C@@H]2C[C@@H]1/C(=C\OC)C(=O)OC	-0.67%
CC(=O)N[C@H]1CCN2CCC[C@H]12	-11.9% [at 103 µM]
CCCCC[C@@H]1OC(=O)[C@@H](C)N(C)C(=O)[C@H](CCCCC)OC(=O)C(C)N(C)C(=O)[C@H](CCCCC)OC(=O)[C@@H](C)N(C)C(=O)[C@H](CCCCC)OC(=O)C(C)N(C)C1=O (stereo partly specified)	14.3%
CO[C@@H](/C=C/CC/C=C/C(=O)O)[C@@H](O)[C@H](C)/C=C(\C)[C@@H](O)[C@H](C)C(=O)CCCC1CC(=O)NC(=O)C1	7.64%
CCN1C[C@]2(C)CC[C@H](O)[C@]34C1C(C[C@H]23)[C@@]12CC[C@H](CC14)[C@](O)(COC(=O)c1ccc(OC)c(OC)c1)[C@H]2O (stereo partly specified)	-5.93%
CC1=CC2CC[C@@H]3[C@@H](C)C[C@H](C)[C@@H](C1)N23 (stereo partly specified)	-6.6%
C=C1[C@@H](C)[C@H]2[C@H](Cc3ccccc3)NC(=O)[C@]23OC(=O)/C=C/[C@H](O)CCC[C@@H](C)C/C=C/[C@H]3[C@@H]1O	-0.869%
c1ccc2c3c([nH]c2c1)CNCC3	-5.24%

Compound	activity change, negative = cytotoxic
CC1=CC(=O)C2=C(C)C[C@H](O)[C@@H]3[C@H](OC(=O)[C@@H]3C)[C@@H]12	-6.42%
CCN1C[C@]2(C)CC[C@@H](O)[C@]34C1[C@H](C[C@H]23)C12CCC(CC14)[C@](O)(CO)[C@H]2O (stereo partly specified)	-20.5%
COC(=O)C1=C2Nc3ccccc3[C@@]23CCN2CC(C(C)=O)C1C[C@H]23 (stereo partly specified)	-3.8%
CO[C@@H](/C=C/CC/C=C/C(=O)O)[C@@H](O)[C@H](C)[C@@H](O)/C(C)=C/[C@H](C)C(=O)CCCC1CC(=O)NC(=O)C1	14.8%
CN1C(=O)[C@]23CC4C(C)(C)[C@@]5(C[C@@]41CN2CC[C@@]3(C)O)C(=O)Nc1c5ccc2c1OC=CC(C)(C)O2 (stereo partly specified)	5.34%
CC[N@@+]1([O-])C[C@]2(C)CC[C@@H](O)[C@@]34C5C[C@H]6CC[C@@]5(C(C[C@H]23)C41)[C@H](O)[C@@]6(O)CO (stereo partly specified)	-9.54%
CCC(=O)CCCCC[C@@H]1NC(=O)[C@H]2CCCCN2C(=O)[C@H]([C@@H](C)CC)NC(=O)[C@H](Cc2cn(OC)c3ccccc23)NC1=O	-13.9%
CN(C)Cc1c[nH]c2ccccc12	-6.86%
CNCCc1ccccc1	-0.742%
C[C@]12CC(O)C3[C@@H](CCC4C[C@@H](O)CC[C@@]43CO)[C@@]1(O)CCC2C1=CC(=O)OC1 (stereo partly specified)	-11.2%
COc1ccc2c3c([nH]c2c1)C(C)=NCC3	-7.79%
CC=C1CN(C=O)[C@H]2C[C@@H]1[C@@H](C(=O)OC)[C@@]13CCOC21Nc1ccccc13 (stereo partly specified)	-16.2%
CNCCc1c[nH]c2ccccc12	12.1%
NCCc1ccccc1	10.8%
COc1ccc(C23Oc4cc(OC)cc(OC)c4[C@](O)([C@H](c4ccccc4)C2C(=O)NCCCCNC(=O)c2ccccc2)[C@@H]3O)cc1 (stereo partly specified)	1.85%
